Assay results from ChEMBL document CHEMBL3988442, “University of Dundee, Small-Polar-MMV Screening Library” (2021).
For some of these results: Measured potencies and affinities stand elsewhere.

How the values were obtained:
Parameters in all cases: scale not given: direction of the effect not stated beside the values
[1] = target: Protein translocase subunit SecA (Escherichia coli (strain K12)) (UniProt P10408); test: Assay to Identify E. coli SecA ATPase Inhibitors; type: functional; conditions: 30 µM
[2] = target: T1, Ubiquitin-activating enzyme e1, putative (Leishmania donovani (strain BPK282A1)) (UniProt E9BSI1); test: Leishmania donovani Ubiquitin Activating Enzyme (LdE1); type: functional; conditions: 30 µM
T1 sequence (whole entry): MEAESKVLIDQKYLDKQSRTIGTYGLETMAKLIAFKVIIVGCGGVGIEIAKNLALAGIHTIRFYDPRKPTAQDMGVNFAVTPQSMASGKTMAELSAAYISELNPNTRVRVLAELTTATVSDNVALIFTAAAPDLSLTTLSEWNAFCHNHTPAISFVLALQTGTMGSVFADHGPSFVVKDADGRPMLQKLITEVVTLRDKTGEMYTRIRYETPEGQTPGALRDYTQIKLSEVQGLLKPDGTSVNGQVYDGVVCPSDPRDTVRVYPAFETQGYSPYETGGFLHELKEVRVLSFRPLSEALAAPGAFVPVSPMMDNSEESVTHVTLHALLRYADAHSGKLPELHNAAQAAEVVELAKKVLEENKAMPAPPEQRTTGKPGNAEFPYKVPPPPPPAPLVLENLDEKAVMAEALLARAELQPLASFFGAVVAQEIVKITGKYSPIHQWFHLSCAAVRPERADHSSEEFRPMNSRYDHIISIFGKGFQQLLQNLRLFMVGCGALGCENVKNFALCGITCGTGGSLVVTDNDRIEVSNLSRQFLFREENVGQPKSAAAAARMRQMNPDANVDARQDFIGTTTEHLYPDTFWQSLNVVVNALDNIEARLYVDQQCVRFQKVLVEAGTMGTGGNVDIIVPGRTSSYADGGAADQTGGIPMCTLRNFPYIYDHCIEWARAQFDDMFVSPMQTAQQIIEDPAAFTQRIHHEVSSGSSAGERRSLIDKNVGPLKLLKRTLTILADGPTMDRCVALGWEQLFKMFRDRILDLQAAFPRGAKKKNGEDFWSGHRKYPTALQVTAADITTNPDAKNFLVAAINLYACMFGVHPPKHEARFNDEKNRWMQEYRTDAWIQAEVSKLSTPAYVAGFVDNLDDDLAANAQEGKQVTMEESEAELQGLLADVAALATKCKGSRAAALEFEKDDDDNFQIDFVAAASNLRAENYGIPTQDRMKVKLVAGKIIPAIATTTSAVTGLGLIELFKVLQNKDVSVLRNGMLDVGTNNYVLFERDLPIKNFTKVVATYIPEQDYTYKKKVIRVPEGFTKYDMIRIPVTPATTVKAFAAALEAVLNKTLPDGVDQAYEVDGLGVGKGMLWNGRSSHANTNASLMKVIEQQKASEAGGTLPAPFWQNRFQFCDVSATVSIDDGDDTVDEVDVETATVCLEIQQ

[3] = target: AMP-activated protein kinase, AMPK (Homo sapiens) (UniProt P54646+O43741+P54619+Q9UGJ0+Q9Y478+Q13131+Q9UGI9); test: AMP-dependent Kinase enzyme assay. An in vitro enzyme assay that detects ADP turnover that is directly proportional to AMPK activity. This uses naive AMPK that is activated during the assay with MK-8722; type: functional; conditions: 30 µM
[4] = target: Sialic acid-binding Ig-like lectin 9 (Homo sapiens) (UniProt Q9Y336); test: Hs-Siglec9 ALPHAscreen SOP 20170721; conditions: 10 µM
Trypanosoma cruzi = test: Trypanosoma cruzi phosphomannomutase and mannose-1-phosphate guanylyltransferase assay; type: functional; conditions: 10 µM
[5] = target: T2, Arginase-2, mitochondrial (Homo sapiens) (UniProt P78540); test: in vitro enzyme assay to detect the production of urea directly proportional to the activity of Arginase II; type: functional; conditions: 33.3 µM; further: in the data most compounds retested in dose-response had high values
T2 sequence (whole entry): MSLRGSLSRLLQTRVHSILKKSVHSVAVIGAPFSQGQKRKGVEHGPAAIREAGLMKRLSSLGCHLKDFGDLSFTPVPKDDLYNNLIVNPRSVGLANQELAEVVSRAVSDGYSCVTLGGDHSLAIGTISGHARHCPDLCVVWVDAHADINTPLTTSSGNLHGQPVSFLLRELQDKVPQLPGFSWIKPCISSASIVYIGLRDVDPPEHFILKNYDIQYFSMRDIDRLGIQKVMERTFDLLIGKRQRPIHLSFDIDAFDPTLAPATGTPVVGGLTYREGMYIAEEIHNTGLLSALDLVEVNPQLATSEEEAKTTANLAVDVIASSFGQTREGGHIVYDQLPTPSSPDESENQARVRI

[6] = target: T3, Proteasome subunit beta (Trypanosoma cruzi) (UniProt O96673); test: Trypanosoma cruzi proteasome chymotrypsin-like activity (TcProtChymo) assay.; further: in the data most compounds retested in dose-response had high values; type: functional; conditions: 9.37 µM
T3 sequence (whole entry): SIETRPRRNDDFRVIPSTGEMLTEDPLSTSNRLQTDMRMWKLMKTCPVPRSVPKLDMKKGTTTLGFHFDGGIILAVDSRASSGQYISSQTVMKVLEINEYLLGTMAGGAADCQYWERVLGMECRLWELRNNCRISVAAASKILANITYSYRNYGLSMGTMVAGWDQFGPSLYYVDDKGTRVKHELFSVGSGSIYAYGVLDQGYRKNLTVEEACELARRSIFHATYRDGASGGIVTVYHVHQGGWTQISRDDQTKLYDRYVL

Homo sapiens = organism: Homo sapiens; test: To identify inhibition of the IFN signalling (Jak-Stat) pathway via expression of an eGFP reporter gene under the control of an IFN-stimulated response element (ISRE) containing MxA promoter.; type: functional; conditions: 30 µM
[7] = target: T4, Tyrosyl-tRNA synthetase, putative (Trypanosoma cruzi (strain CL Brener)) (UniProt Q4DSP6); test: Trypanosoma cruzi tyrosyl tRNA synthetase (TcYRS) _High Tyrosine SOP; type: functional; conditions: 30 µM; further: in the data most compounds retested in dose-response had high values
T4 sequence (whole entry): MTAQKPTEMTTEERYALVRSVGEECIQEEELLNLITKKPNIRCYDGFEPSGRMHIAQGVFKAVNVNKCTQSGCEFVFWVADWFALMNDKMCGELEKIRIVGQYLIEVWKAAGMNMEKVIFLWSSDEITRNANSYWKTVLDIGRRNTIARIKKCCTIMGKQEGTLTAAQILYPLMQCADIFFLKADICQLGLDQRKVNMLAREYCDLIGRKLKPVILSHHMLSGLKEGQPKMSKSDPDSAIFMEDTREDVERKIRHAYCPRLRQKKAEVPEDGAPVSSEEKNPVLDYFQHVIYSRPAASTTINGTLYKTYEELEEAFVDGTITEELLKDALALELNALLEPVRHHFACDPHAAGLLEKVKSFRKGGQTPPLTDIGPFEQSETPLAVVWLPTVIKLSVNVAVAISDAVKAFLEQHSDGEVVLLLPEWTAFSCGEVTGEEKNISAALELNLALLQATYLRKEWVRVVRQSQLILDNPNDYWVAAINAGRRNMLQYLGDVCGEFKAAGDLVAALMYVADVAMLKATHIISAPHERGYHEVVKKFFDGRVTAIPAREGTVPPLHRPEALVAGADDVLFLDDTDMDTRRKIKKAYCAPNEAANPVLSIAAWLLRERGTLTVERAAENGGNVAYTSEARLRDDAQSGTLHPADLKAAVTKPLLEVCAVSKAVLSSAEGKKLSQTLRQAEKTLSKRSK

[8] = target: T4, Tyrosyl-tRNA synthetase, putative (Trypanosoma cruzi (strain CL Brener)); test: Trypanosoma cruzi tyrosyl tRNA synthetase (TcYRS) SOP; type: functional; conditions: 30 µM
[9] = target: Chromo domain-containing protein 1 (Saccharomyces cerevisiae (strain ATCC 204508 / S288c) (Baker's yeast)) (UniProt P32657); test: ScCHD-1 Enzyme Inhibition Assay; type: functional; conditions: 30 µM; further: in the data most compounds retested in dose-response had high values
Chromo domain-containing protein 1 (Saccharomyces cerevisiae (strain ATCC 204508 / S288c) (Baker's yeast)), sequence (P32657 whole entry, the tested form may be a part): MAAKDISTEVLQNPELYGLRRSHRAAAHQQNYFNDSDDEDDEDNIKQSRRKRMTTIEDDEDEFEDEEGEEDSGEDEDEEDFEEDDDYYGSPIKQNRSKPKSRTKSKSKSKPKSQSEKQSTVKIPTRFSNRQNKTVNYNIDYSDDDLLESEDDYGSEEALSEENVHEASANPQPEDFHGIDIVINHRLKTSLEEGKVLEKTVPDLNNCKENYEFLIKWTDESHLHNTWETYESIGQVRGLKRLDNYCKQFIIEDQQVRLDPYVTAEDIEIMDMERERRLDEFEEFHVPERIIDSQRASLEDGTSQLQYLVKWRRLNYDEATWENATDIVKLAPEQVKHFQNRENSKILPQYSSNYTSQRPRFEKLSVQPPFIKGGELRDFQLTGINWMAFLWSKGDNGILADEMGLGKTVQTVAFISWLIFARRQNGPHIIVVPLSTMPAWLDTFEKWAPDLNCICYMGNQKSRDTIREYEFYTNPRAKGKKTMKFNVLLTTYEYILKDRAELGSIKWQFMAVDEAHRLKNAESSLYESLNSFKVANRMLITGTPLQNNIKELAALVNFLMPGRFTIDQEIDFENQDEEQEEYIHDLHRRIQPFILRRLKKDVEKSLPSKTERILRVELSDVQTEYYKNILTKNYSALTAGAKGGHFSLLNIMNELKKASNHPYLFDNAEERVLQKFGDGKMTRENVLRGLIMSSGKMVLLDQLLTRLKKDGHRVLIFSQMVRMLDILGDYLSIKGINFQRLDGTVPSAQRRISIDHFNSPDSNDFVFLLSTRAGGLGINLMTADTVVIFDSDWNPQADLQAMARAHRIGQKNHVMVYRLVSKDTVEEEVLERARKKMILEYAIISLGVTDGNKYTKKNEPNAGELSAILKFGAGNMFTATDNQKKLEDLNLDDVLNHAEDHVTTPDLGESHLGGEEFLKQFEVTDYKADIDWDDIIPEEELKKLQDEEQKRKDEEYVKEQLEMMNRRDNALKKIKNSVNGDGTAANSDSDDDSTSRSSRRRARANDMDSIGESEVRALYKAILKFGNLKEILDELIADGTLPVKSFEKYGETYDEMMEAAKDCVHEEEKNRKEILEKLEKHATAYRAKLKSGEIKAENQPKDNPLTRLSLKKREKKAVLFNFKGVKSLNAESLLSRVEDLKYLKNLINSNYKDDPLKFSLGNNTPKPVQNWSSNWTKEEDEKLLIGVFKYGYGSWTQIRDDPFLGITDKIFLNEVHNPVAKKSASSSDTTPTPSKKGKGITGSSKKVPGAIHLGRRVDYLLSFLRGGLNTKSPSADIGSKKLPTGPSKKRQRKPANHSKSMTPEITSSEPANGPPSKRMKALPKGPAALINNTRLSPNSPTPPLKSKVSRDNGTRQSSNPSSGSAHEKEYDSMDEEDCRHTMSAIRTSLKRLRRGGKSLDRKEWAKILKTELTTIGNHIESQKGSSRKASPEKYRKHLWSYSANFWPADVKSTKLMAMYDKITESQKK

Protein translocase subunit SecA (Escherichia coli (strain K12)), sequence (P10408 whole entry): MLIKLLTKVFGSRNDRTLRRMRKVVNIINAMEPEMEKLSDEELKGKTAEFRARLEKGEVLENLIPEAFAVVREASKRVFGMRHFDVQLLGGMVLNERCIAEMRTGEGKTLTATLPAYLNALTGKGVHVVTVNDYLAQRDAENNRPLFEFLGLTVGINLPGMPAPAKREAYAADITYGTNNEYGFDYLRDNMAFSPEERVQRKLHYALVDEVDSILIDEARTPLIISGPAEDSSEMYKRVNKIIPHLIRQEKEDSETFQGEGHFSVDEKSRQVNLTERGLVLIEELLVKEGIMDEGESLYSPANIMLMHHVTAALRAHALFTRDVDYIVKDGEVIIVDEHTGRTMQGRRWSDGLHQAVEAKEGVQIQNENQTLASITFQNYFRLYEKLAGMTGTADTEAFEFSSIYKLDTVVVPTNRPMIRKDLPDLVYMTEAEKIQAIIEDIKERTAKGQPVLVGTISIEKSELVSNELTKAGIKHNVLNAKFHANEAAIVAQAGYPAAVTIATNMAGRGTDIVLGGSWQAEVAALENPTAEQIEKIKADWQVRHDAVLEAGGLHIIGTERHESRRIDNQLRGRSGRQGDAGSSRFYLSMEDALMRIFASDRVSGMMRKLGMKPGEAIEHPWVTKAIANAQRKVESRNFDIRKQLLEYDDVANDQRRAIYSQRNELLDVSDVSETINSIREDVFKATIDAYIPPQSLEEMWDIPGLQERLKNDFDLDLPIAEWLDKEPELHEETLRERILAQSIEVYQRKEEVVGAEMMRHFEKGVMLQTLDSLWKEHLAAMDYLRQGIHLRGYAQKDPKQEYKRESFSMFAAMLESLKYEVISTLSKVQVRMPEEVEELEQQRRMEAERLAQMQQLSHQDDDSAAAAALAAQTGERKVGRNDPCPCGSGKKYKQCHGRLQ
Sialic acid-binding Ig-like lectin 9 (Homo sapiens), sequence (Q9Y336 whole entry): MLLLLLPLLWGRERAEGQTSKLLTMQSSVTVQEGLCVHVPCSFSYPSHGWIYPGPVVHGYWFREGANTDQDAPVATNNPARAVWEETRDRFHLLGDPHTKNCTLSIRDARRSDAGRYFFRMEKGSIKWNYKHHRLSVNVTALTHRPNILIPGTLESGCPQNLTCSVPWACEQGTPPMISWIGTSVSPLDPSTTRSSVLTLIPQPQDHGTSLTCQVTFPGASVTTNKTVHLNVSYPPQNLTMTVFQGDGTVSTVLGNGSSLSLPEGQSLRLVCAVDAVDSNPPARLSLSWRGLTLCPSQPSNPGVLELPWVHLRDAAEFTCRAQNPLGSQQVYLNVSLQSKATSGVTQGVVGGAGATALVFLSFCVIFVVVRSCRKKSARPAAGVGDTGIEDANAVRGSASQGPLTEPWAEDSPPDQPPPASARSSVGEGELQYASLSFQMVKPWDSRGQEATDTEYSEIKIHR

Structure (SMILES)	Percent Effect [1]	Percent Effect [2]	Percent Effect [3]	Percent Effect [4]	Percent Effect (Trypanosoma cruzi)	Percent Effect [5]	Percent Effect [6]	Percent Effect (Homo sapiens)	Percent Effect [7]	Percent Effect [8]	Percent Effect [9]
N#CC1(C(=O)N2CCN(Cc3ccon3)CC2)CCC1	-1.32%	5.06%	1.56%	6.56%	-7.84%	9.89%	1.56%	23.8%	0.493%	1.27%	-3.39%
Cn1c(NCC(O)c2ccc(F)cc2F)c(C#N)c(=O)n(C)c1=O (stereo unspecified)	-4.86%	17.7%	-12.9%	-5.84%	1.6%	6.46%	4.01%	-3.56%	5.42%	13.9%	-7.19%
O=C(c1cscn1)N1C[C@@H]2C[C@@H](c3nnc(C4CC4)o3)O[C@@H]2C1	1.55%	7.79%	2.51%	-3.79%	-10.2%	22.6%	10.4%	7.19%	-1.06%	6.41%	-7.72%
Cc1ncsc1C(=O)N1CCCN(Cc2cscn2)CC1	-2.64%	5.2%	1.53%	0.904%	3.82%	-1.9%	-3.8%	-3.73%	6.67%	9.41%	-14.3%
N#Cc1ccccc1OCCN1CCCCC1Cn1cncn1 (stereo unspecified)	-2.06%	5.41%	-28.6%	8.52%	5.94%	-5.61%	3.78%	-11.9%	12.3%	16.1%	-11.1%
Nc1nccc(N2CCCC(CO)(CCOc3ccccc3)C2)n1 (stereo unspecified)	-4.62%	2.6%	-0.596%	19%	8.75%	-13.8%	15.3%	41.9%	7.53%	13.6%	-3.14%
COc1ccc(C2CCCN2C(=O)NCCNc2ncccn2)cc1 (stereo unspecified)	0.96%	2.74%	-8.6%	-2.28%	-7.83%	6.36%	19.3%	16.6%	5.38%	12.5%	-6.8%
COc1ccccc1OCc1cc(C(=O)N2CC=CC2C(C)C)n[nH]1 (stereo unspecified)	0.254%	1.39%	-2.81%	9.42%	2.82%	8.83%	11.9%	-13.9%	5.26%	7.69%	-2.27%
CCc1nccn1C1CCCN(C(=O)c2cc3nc(C)ccc3o2)C1 (stereo unspecified)	-7.55%	8.11%	-3.48%	4.87%	-6.7%	-4.81%	4.87%	32.4%	3.45%	3.7%	0.188%
CCC(=O)Nc1nnc(CCOc2cccc(OC)c2)s1	-4.51%	-6.67%	42.3%	1.2%	-3.54%	-4.4%	9.43%	7.09%	0%	-7.69%	-2%
CCn1cc(CN2CCCN(C(=O)c3ccn(C)c(=O)c3)CC2)cn1	-0.55%	20.8%	-9.71%	-17.4%	4.02%	-0.632%	10.9%	11.6%	10.5%	23.5%	-18.6%
